Structures are written as SMILES. In all, about 65,000 compounds went through this assay and about 2,100 (3.2%) showed an effect of 50% or more. The median lay at about -52%. The full list was thinned out, with strong results kept by preference.

The test system of this test is Plasmodium falciparum. Description: Screen against P. falciparum Asexual Blood Stage (ABS), at 5uM. Format: functional, Dd2. The conditions noted are these: tested at 5 uM.
Take `Cc1cc(CNc2cccc(Cl)c2C)no1`: the INHIBITION is reported as 54.3%. For `CCOCC(O)CN1CCN(C(=O)c2ccc(OC)cc2)CC1` (stereo not given) the value was -24.3%; for `CCOCC1CN(C(=O)C2CCOCC2)Cc2cnn(C)c21` (stereo not given), -57.8%.

Turning to `Cn1cc([C@@H]2CN(S(C)(=O)=O)C[C@H]2N)c2ccncc21`, the INHIBITION is on record as 16.8%. In the case of `Cc1ccsc1CN(c1nc(CCN)nc2ccccc12)C1CC1`, the INHIBITION came to 51.4%. To `Cc1csc(N2CCCN(c3cc(C)nc(C)c3C#N)CC2)n1` belongs -45.8%; to `COc1cc(CNCCc2cnn(C)c2)cc2c1OCO2`, -26.5%; to `COc1cccc(-c2noc(C3CCN(Cc4ccc(C)cc4)C3)n2)c1` (stereo not given), -97.2%.

For `COCCOCC1(CNC(=O)c2ccc(OC)cc2)C[C@@H](O)[C@@H](O)C1` (stereo not given in full), the INHIBITION was -102%. For `COc1ccc([C@@H]2CN(Cc3ccncc3)C[C@H]2N(C)C)cc1` the value was -36.3%; for `CN(Cc1noc(C2CC2)n1)C1CCN(Cc2cccc(F)c2F)C1` (stereo not given), 26.6%; for `COc1ccc2c(c1)C(NCCc1ccccn1)CCCO2` (stereo not given), 57.6%. With `O=C(CCN1CCCC1c1cccs1)N1CCc2sccc2C1` (stereo not given), the INHIBITION came out at 50.8%. To `CCCN1Cc2ccccc2NC(=O)C12CCNC2` (stereo not given) belongs -23.5%; to `CC(Cn1cncn1)NC(=O)N1CC2(CCCC2)c2ccccc21` (stereo not given), -89%.

Consider `Cc1cc(C)nc(N2CCCC(c3cccc(-n4ccnc4)n3)C2)n1` (stereo not given), for which the INHIBITION stood at 66.3%.

On to `CCN(CC)CC1CN(Cc2cccc(C#N)c2)Cc2nccn2C1` (stereo not given), for which the INHIBITION is reported as -6.06%.

For `CCCNC(=O)c1sccc1N(C)S(=O)(=O)c1ccc(Cl)cc1`, the INHIBITION came out at -84%.

As to `CC(C)Oc1ncnc2c1CCN(Cc1cccs1)CC2`, the INHIBITION is recorded as -52.8%. For `CCCn1nc2c(cc1=O)CN(c1ncnc3ccsc13)CC2` the value was -43%; for `CC(CNC(=O)C1(c2ccc(F)cc2)CC1)CN1CCCC1=O` (stereo not given), 11.4%; for `CC(C)[C@H](N)CC(=O)Nc1nc(-c2cnc(N3CCOCC3)nc2)cs1`, -62.3%. To `COc1cc(NC(=O)NCc2nccn2C)ccc1Br` belongs -84.1%; to `Clc1cccc(N2CCC(NCc3cc[nH]n3)C2)c1` (stereo not given), -39.8%; to `CN(Cc1cccc(C(N)=O)c1)c1ncc(C#N)cc1Cl`, -76.1%.

Take `CCCc1noc(CN2CCOCC2C)n1` (stereo not given): the INHIBITION is -47.4%. To `CC(C)(NCc1cccc(C#N)c1)c1ccc2c(c1)OCO2` belongs 51.5%; to `COc1ccc(CNCCc2ccn(-c3ccccc3)n2)cc1O`, 67.1%; to `CCOCCCNC(=O)c1cc(C)nc(N2CCCCC2)n1`, -133%. To `Cn1nc(COc2cccnc2)c2c1CCN(c1ncccn1)C2` belongs -42.9%.

Source of the values: ChEMBL document CHEMBL4513216, “Probing the Open Global Health Chemical Diversity Library for Multistage-Active Starting Points for Next-Generation Antimalarials” (ACS Infect Dis, 2020).
